Measurements taken from PubChem BioAssay (NCI).
Compounds without any hit were thinned out: in the full panel of roughly 83,000, 20% have a hit.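 Treatment: one concentration, 48 hours, 96-well format. Scoring: percent growth, with anything below 10 considered active.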 Activity calls are given as the source filed them.

Key:
Assay in all cases: NCI-60 one-dose screen, 48 h (100 = growth as untreated, 0 = no growth, -100 = all killed)
Details in all cases: 10 µM unless noted
BT-549 breast = tested on: BT-549 breast
MDA-MB-435 melanoma = tested on: MDA-MB-435 melanoma
SW-620 colon = tested on: SW-620 colon
MCF7 breast = tested on: MCF7 breast
HCT-116 colon = tested on: HCT-116 colon
HCC-2998 colon = tested on: HCC-2998 colon
KM12 colon = tested on: KM12 colon

Measured: growth

COc1ccc2oc(=O)cc(-c3c(C#N)c(N)n4nc(N)c(C#N)c4c3C#N)c2c1
inactive: BT-549 breast 89.3% | MDA-MB-435 melanoma 113% | SW-620 colon 98% | MCF7 breast 105% | HCT-116 colon 108% | HCC-2998 colon 96.6% | KM12 colon 99%

Cc1cc(Nc2nc(SCc3ccc(C(=O)Nc4ccc(F)cc4N)cc3)nn3cccc23)n[nH]1
active: KM12 colon 7.02%
inactive: BT-549 breast 27% | MDA-MB-435 melanoma 12.8% | SW-620 colon 23.9% | MCF7 breast 23.5% | HCT-116 colon 10.1% | HCC-2998 colon 23.9%

CCOC(=O)/C(=C/c1c(-c2ccccc2)[nH]c2ccccc12)C(=O)c1ccc(Cl)cc1
inactive: BT-549 breast 64.7% | SW-620 colon 45.4% | MCF7 breast 28.4% | HCT-116 colon 14% | HCC-2998 colon 67.1% | KM12 colon 18.6%
active: MDA-MB-435 melanoma 9.31%

C=CCn1c(SCC(=O)Nc2ccc(C(=O)/C=C/c3ccc(Cl)cc3)cc2)nnc1-c1cc(OC)c(OC)c(OC)c1
active: HCT-116 colon 6.42%
inactive: BT-549 breast 94% | MDA-MB-435 melanoma 93.2% | SW-620 colon 98.2% | MCF7 breast 41% | HCC-2998 colon 106% | KM12 colon 93.3%

O=C(O)COc1ccc2c(=O)c3sc4c(=O)c5ccccc5c(=O)c4c3c(=O)c2c1
active: BT-549 breast -97% | MDA-MB-435 melanoma -88.6% | MCF7 breast -57% | HCC-2998 colon -21.1%
inactive: SW-620 colon 10.1% | HCT-116 colon 24.9% | KM12 colon 51.5%

O=CN1N=C(c2ccc(Cl)cc2)CC1c1cccc(Nc2ccnc3cc(C(F)(F)F)ccc23)c1 (stereo unspecified)
inactive: BT-549 breast 53.9% | MDA-MB-435 melanoma 54.3% | SW-620 colon 89.8% | MCF7 breast 38% | HCT-116 colon 56.3% | HCC-2998 colon 76.7% | KM12 colon 59.2%

CN1CCN(/C=C2\CC(C(=O)NCc3ccc(Cl)cc3Cl)NC2=O)CC1 (stereo unspecified)
inactive: BT-549 breast 136% | MDA-MB-435 melanoma 119% | SW-620 colon 98% | MCF7 breast 103% | HCT-116 colon 110% | HCC-2998 colon 101% | KM12 colon 103%

COc1ccc(C2C(c3ccccc3)C(=O)N2c2cc(OC)c(OC)c(OC)c2)cc1I (stereo unspecified)
active: MDA-MB-435 melanoma 2.2% | MCF7 breast 8.53% | HCT-116 colon 3.14%
inactive: BT-549 breast 12% | SW-620 colon 23.7% | HCC-2998 colon 31.8% | KM12 colon 15.3%

COC(=O)/C=C1\SC(=Nc2ccc(C(F)(F)F)cc2)N(CCc2c[nH]c3ccccc23)C1=O
active: BT-549 breast -21.8% | MDA-MB-435 melanoma -85.1% | SW-620 colon -76.1% | MCF7 breast -7.91% | HCT-116 colon -63.4% | HCC-2998 colon -90.6% | KM12 colon -62.8%

C=C1C(=O)O[C@H]2[C@H]1CC/C(COC(=O)CCC(=O)OC/C1=C/CC[C@@]3(C)O[C@H]3[C@H]3OC(=O)C(=C)[C@@H]3CC1)=C\CC[C@@]1(C)O[C@@H]21
inactive: BT-549 breast 67.1% | MDA-MB-435 melanoma 44.5% | MCF7 breast 12% | HCC-2998 colon 93.8% | KM12 colon 85%
active: SW-620 colon 5.48% | HCT-116 colon -43%

COc1ccc(NC(=O)Nc2ccc(Nc3nc(C)cc(Nc4ccc(C)cc4)n3)cc2)cc1
active: BT-549 breast 3.93% | MDA-MB-435 melanoma -97.5% | SW-620 colon -62% | MCF7 breast -63.8% | HCT-116 colon -91.6% | HCC-2998 colon -74.6% | KM12 colon -88.1%

CC(C)(C)c1ccc2oc(=O)n(SC(Cl)(Cl)Cl)c2c1
inactive: BT-549 breast 98.2% | MDA-MB-435 melanoma 107% | SW-620 colon 76.5% | MCF7 breast 86.4% | HCT-116 colon 103% | HCC-2998 colon 96.5% | KM12 colon 95.2%

CC(=O)Oc1ccc(O)cc1
inactive: BT-549 breast 92.7% | MDA-MB-435 melanoma 106% | SW-620 colon 115% | MCF7 breast 88% | HCT-116 colon 95.3% | HCC-2998 colon 123% | KM12 colon 103%

c1ccc(-c2cn3ccnc3c(-c3ccc4c(c3)ncn4C3CCCCC3)n2)cc1
inactive: BT-549 breast 99.6% | MDA-MB-435 melanoma 99.5% | SW-620 colon 110% | MCF7 breast 84.1% | HCT-116 colon 96.2% | HCC-2998 colon 105% | KM12 colon 94.3%

O=c1[nH]nc(-c2ccc(Br)cc2)c2sc(NC(=S)Nc3ccc(Cl)cc3)nc12
inactive: BT-549 breast 92.6% | MDA-MB-435 melanoma 104% | SW-620 colon 96.7% | MCF7 breast 79.7% | HCT-116 colon 96.8% | HCC-2998 colon 97.6% | KM12 colon 99.3%

N#Cc1c(-c2ccc(F)cc2)c(C#N)c2c(C#N)c(N)nn2c1N
inactive: BT-549 breast 95.9% | MDA-MB-435 melanoma 101% | SW-620 colon 107% | MCF7 breast 96.7% | HCT-116 colon 92.5% | HCC-2998 colon 90.3% | KM12 colon 94.1%

C#C[C@@]1(O)[C@@H](CO)O[C@@H](n2cc(Cl)c3c(N)ccnc32)[C@@H]1O
inactive: BT-549 breast 89.9% | MDA-MB-435 melanoma 75.6% | SW-620 colon 54.8% | MCF7 breast 36.7% | HCC-2998 colon 85.4% | KM12 colon 69.9%
active: HCT-116 colon 4.67%

COc1ccc(C2=NN(c3ccc(S(N)(=O)=O)cc3)C(c3ccc(Cl)cc3)C2)c(O)c1 (stereo unspecified)
inactive: BT-549 breast 84.7% | MDA-MB-435 melanoma 47.2% | SW-620 colon 76.2% | MCF7 breast 28.2% | HCT-116 colon 24.4% | HCC-2998 colon 60.6% | KM12 colon 41.3%

O=C(Nc1nccs1)c1noc2ccccc12
inactive: BT-549 breast 102% | MDA-MB-435 melanoma 105% | SW-620 colon 98.8% | MCF7 breast 63.9% | HCT-116 colon 93.8% | HCC-2998 colon 105% | KM12 colon 94.3%

Cn1c2ccccc2c2c(OC(=O)c3ccccc3)c3c(nc21)-c1ccccc1C3
inactive: BT-549 breast 94% | MDA-MB-435 melanoma 104% | SW-620 colon 105% | MCF7 breast 72.7% | HCT-116 colon 95.9% | HCC-2998 colon 106% | KM12 colon 96.7%

C[C@H]1[C@H](C)CC[C@]2(C(=O)OCCOCCOCC[P+](c3ccccc3)(c3ccccc3)c3ccccc3)CC[C@]3(C)C(=CC[C@@H]4[C@@]5(C)CC[C@H](OC(=O)C(Cl)Cl)C(C)(C)[C@@H]5CC[C@]43C)[C@H]12
inactive: SW-620 colon 12.5% | HCC-2998 colon 19.1%
active: BT-549 breast -66.3% | MDA-MB-435 melanoma -24.1% | MCF7 breast 2.81% | HCT-116 colon -36.3% | KM12 colon 7.09%

CNC(=O)c1cc(Oc2ccc3c(c2)sc2nc(-c4ccc(NC(C)=O)cc4)cn23)ccn1
inactive: BT-549 breast 38.3% | SW-620 colon 57.2% | MCF7 breast 55% | HCT-116 colon 48.9% | HCC-2998 colon 78.1% | KM12 colon 43.3%
active: MDA-MB-435 melanoma 3.75%

Cc1cccc(C)c1NCc1nnc(-c2ccc(O)cc2)o1
inactive: BT-549 breast 97.1% | MDA-MB-435 melanoma 99.1% | SW-620 colon 100% | MCF7 breast 90.6% | HCT-116 colon 102% | HCC-2998 colon 100% | KM12 colon 97%

N#Cc1c(NC(=O)c2cccs2)[n+]([O-])c2cc(C(F)(F)F)ccc2[n+]1[O-]
inactive: BT-549 breast 93.9% | MDA-MB-435 melanoma 106% | SW-620 colon 89% | MCF7 breast 98.7% | HCT-116 colon 95.2% | HCC-2998 colon 99.2% | KM12 colon 108%

Cc1cccc(C)c1NCc1nnc(-c2ccco2)o1
inactive: BT-549 breast 99% | MDA-MB-435 melanoma 103% | SW-620 colon 93.8% | MCF7 breast 87.1% | HCT-116 colon 84.1% | HCC-2998 colon 103% | KM12 colon 91.6%

Oc1c(CCl)cc(Cl)cc1Cc1cc(Cl)cc(Cc2cc(Cl)cc(CCl)c2O)c1O
inactive: BT-549 breast 23.9% | MDA-MB-435 melanoma 44.1% | SW-620 colon 25.5% | HCC-2998 colon 19.5% | KM12 colon 23.2%
active: MCF7 breast 8.55% | HCT-116 colon 3.12%

COc1ccc2[nH]c3nc4cnccc4cc3c2c1
inactive: BT-549 breast 104% | MDA-MB-435 melanoma 109% | SW-620 colon 104% | MCF7 breast 82% | HCT-116 colon 97.9% | HCC-2998 colon 117% | KM12 colon 93.2%

COc1ccc(-c2cc(C(=O)N3N=C(c4ccc(N)cc4)CC3c3ccc(OC)cc3)c3cc(OC)ccc3n2)cc1 (stereo unspecified)
inactive: BT-549 breast 66.4% | SW-620 colon 30.1% | MCF7 breast 14.2% | HCC-2998 colon 91.6% | KM12 colon 22.5%
active: MDA-MB-435 melanoma 3.45% | HCT-116 colon 7.78%

CCc1n(Cc2ccc3ccccc3c2)c2ccccc2[n+]1Cc1ccc2ccccc2c1
inactive: BT-549 breast 58.7% | MDA-MB-435 melanoma 46.7% | SW-620 colon 77.1% | MCF7 breast 49.6% | HCT-116 colon 51.5% | HCC-2998 colon 58% | KM12 colon 39.6%

O=Cc1[nH]c(Sc2ccccc2)c2ccccc12
inactive: BT-549 breast 53.4% | MDA-MB-435 melanoma 81.7% | SW-620 colon 81.1% | MCF7 breast 72.2% | HCT-116 colon 60.6% | HCC-2998 colon 109% | KM12 colon 81.2%

COC(=O)/C=C/c1cc(OC(C)=O)c2c(c1)C(C(=O)OC)C(c1ccc(OC(C)=O)c(OC(C)=O)c1)O2 (stereo unspecified)
active: BT-549 breast -4.09% | MDA-MB-435 melanoma -26.1% | HCT-116 colon 9.77%
inactive: SW-620 colon 20.5% | MCF7 breast 10% | HCC-2998 colon 25.5% | KM12 colon 16.5%

COc1ccc(C(=O)c2cc(OC)c(OC)c(OC)c2)cc1OC(=O)C(Cl)(Cl)Cl
active: BT-549 breast -0.136% | MDA-MB-435 melanoma -13.5% | MCF7 breast 9.81% | HCT-116 colon 4.91% | KM12 colon 9.4%
inactive: SW-620 colon 22.9% | HCC-2998 colon 15.4%

Oc1ccc(CNNc2ccnc3c(O)cccc23)c2cccnc12
inactive: BT-549 breast 37.1% | MDA-MB-435 melanoma 38.1% | SW-620 colon 27.9% | MCF7 breast 11.2% | HCT-116 colon 27.3% | HCC-2998 colon 35.7% | KM12 colon 22.9%
